Columns and labels:
Conditions in all cases: concentration: 1 μM, replicates: in singlicate; n = 1
NEK11 = system: NEK11
NEK1 = system: NEK1
NEK2 = system: NEK2
NEK3 = system: NEK3
NEK4 = system: NEK4
NEK5 = system: NEK5
NEK6 = system: NEK6
NEK7 = system: NEK7
NEK9 = system: NEK9
NIK = system: T1, NIK
T1 construct: gene MAP3K14
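Note: KINOMEscan kinase panel screen.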

SMILES	%Inh (NEK11) [%]	%Inh (NEK1) [%]	%Inh (NEK2) [%]	%Inh (NEK3) [%]	%Inh (NEK4) [%]	%Inh (NEK5) [%]	%Inh (NEK6) [%]	%Inh (NEK7) [%]	%Inh (NEK9) [%]	%Inh (NIK) [%]
Cl.Cl.NCC(NC(=O)c1cc(-c2ccccc2)c(-c2ccnc3[nH]ccc23)s1)c1ccccc1 (centres unmarked) [GSK1321561]	6	0	8	0	0	6	0	0	13	17
CCS(=O)(=O)c1ccc(OC)c(Nc2nccc(-c3c(-c4cccc(NC(=O)c5c(F)cccc5F)c4)nn4ncccc34)n2)c1 [GSK326180]	0	0	4	14	6	15	0	0	10	6
CN1CCN(CCCNc2nccc(-c3c(-c4ccc(F)cc4)nn4cc(C(F)(F)F)ccc34)n2)CC1 [GW621581]	14	0	14	0	0	0	0	11	0	18
Cl.c1ccc(-c2ccc3c(Nc4ccc5[nH]ncc5c4)ccnc3c2)nc1 [GW440137]	0	0	0	11	0	13	0	0	7	10
O=C(Nc1cccc(-c2nn3ncccc3c2-c2ccnc(Nc3ccccc3)n2)c1)c1c(F)cccc1F [GSK198271]	0	3	21	11	4	0	0	0	8	0
COc1cccc(NC(=O)NC2CCN(c3ccnc(Nc4cc(OC)c(OC)c(OC)c4)n3)C2)c1 (centres unmarked) [GSK1379763]	0	65	21	33	5	100	16	52	40	6
Cl.c1ccc(-c2ccc3c(Nc4ccc5[nH]ccc5c4)ccnc3c2)nc1 [GW440138]	0	0	0	9	0	0	0	0	0	24
COc1cc(Nc2nccc(-c3c(-c4cccc(NC(=O)c5c(F)cccc5F)c4)nn4ncccc34)n2)cc(OC)c1OC [GSK327238]	0	0	92.7	0	12	58	17	18	41	13
COc1cc(Nc2nccc(N3CCC(NC(=O)c4cc5ccccc5s4)C3)n2)cc(OC)c1OC (centres unmarked) [GSK1379760]	0	35	26	11	13	99.5	27	37	31	4
Nc1ncc(-c2cccnc2)c2scc(-c3ccc4c(c3)CCN4C(=O)Cc3ccccc3)c12 [GSK683281]	44	0	70	1	17	22	8	19	28	4
COc1ccc(CNC(=O)NC2CCN(c3ccnc(Nc4ccc(F)cc4)n3)CC2)cc1 [GSK1379788]	2	0	0	12	0	13	0	0	0	12
O=C(Nc1n[nH]c2cc(-c3ccoc3)ccc12)C1CC1 [SB-738481]	4	0	8	2	1	0	11	16	0	9
CN(C)S(=O)(=O)c1cc(-c2ccc3nccc(-c4cccc(S(N)(=O)=O)c4)c3c2)cnc1N [GSK1669921]	0	0	34	0	10	0	0	31	32	3
O=C(Nc1cccc(Oc2ccc3nc(NC(=O)C4CC4)cn3n2)c1)c1ccccc1C(F)(F)F	0	9	12	26	0	9	0	0	0	0
Oc1cc(Nc2ccnc3cc(I)ccc23)ccc1F [GW552771]	0	0	0	1	38	0	0	0	0	0
COc1cc2c(cc1OCCN1CCNCC1)ncc1c3ccc(C#N)cc3[nH]c21	7	0	41	29	100	0	15	0	0	65
CN1CCN(Cc2cccc(-c3ccc4c(Nc5ccc(Oc6ccccc6)cc5)ccnc4c3)c2)CC1 [GW578342]	28	0	0	3	0	0	0	0	16	24
Cc1ccc(F)c(C(=O)Nc2cccc(-c3nn4ccccc4c3-c3ccnc(Nc4cccc(F)c4)n3)c2)c1F [GSK361061]	0	0	0	8	18	12	9	14	16	5
CN(C)Cc1ccc(-c2ccc3c(Nc4ccc(Oc5ccccn5)cc4)ccnc3c2)o1 [GW567148]	8	0	0	0	21	0	0	0	0	12
c1ccc(-c2cnc3nccnn23)cc1 [AH20685]	0	0	0	0	16	0	0	0	0	0
CC(C)c1nc(-c2cccc(NS(=O)(=O)c3c(F)cccc3F)c2F)c(-c2ccnc(Nc3ccc(N4CCOCC4)nc3)n2)s1 [GSK2008607]	98.6	82	99.1	1	51	26	99.1	92.9	93.6	0
Cc1cccc(Nc2nc(N[C@H]3CCNC3)ncc2C(N)=O)c1.Cl [GSK2197149]	0	50	0	7	27	8	0	0	0	20
c1ccc(Oc2ccc(Nc3ccnc4cc(-c5ccc(CNCCN6CCOCC6)o5)ccc34)cc2)nc1 [GW567145]	45	0	0	0	0	0	0	0	13	28
Cc1ccc(C)c(NC(=O)NC2CCN(c3ccnc(Nc4ccc(F)cc4)n3)C2)c1 (centres unmarked) [GSK1379720]	15	0	0	8	27	4	0	0	0	22
NCCCC(NC(=O)c1cc(Br)c(-c2ccnc3[nH]ccc23)s1)c1ccccc1.O=C(O)C(F)(F)F.O=C(O)C(F)(F)F (centres unmarked) [GSK1287544]	0	74	9	0	9	88	16	0	17	16
COc1ccc(-c2coc3ccc(-c4nnc(SCc5ccc(OC)c(C(F)(F)F)c5)o4)cc23)cc1	0	0	8	0	2	0	13	0	0	1
C[C@@H]1CC[C@@H](C(=O)Nc2ccccc2)CN1c1cc(-c2ccc3c(N)n[nH]c3c2)nc(N)n1 [GSK2286062]	0	1	0	4	0	7	0	0	8	0
Cl.Cl.NCC(C(=O)Nc1cc(Br)c(-c2ccnc3[nH]ccc23)s1)c1ccccc1 (centres unmarked) [GSK1269851]	0	0	15	18	15	0	0	10	9	8
COC(=O)Nc1nc2cc(Oc3ccc(NC(=O)Nc4cc(C(F)(F)F)ccc4F)cn3)ccc2[nH]1.Cl.Cl [GW681170]	34	0	0	0	0	0	0	0	35	26

From PMC5540273 (PLoS ONE, 2017)
